# Experimental data taken from PubChem BioAssay (Tox21).
# “And” between values parts separate entries of the source, which are not always exact repeats. Equal values may be shown once. Inconclusive results are not listed. A call without a number means that no potency is given here. More than one record can exist for a structure, and the calls need not agree. The source made the active and inactive calls. Unless noted, the call rests on the fitted dose curve; in most records, active means well fitted curve in the direction sought with a large enough effect in the repeat runs; inconclusive means weak or mixed curves; inactive means no such curve, though single readings can be large; an effect the other way counts as inactive or inconclusive.
# Columns and labels:
# [1] = qHTS assay to identify small molecule agonists of the vitamin D receptor (VDR) signaling pathway - cell viability counter screen (AID 743224); further: nearly all actives have a fitted effect of over 50% in size; further: potency means the concentration at half of the fitted maximal effect
# Procedure, shortened: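 VDR-bla cells, 4 h after plating, exposed to compounds for 16 h at 37C; viability then read in the same wells as CellTiter-Glo luminescence after 30 min at room temperature, following the bla FRET read.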
# [2] = qHTS assay to identify small molecule antagonists of the vitamin D receptor (VDR) signaling pathway - cell viability counter screen (AID 743225); further: nearly all actives have a fitted effect of over 50% in size; further: potency means the concentration at half of the fitted maximal effect
# Procedure, shortened: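 Cells (VDR-UAS-bla HEK 293T) are plated, rested 4 h at 37C, dosed with compound and 3 nM final 1-alpha,25-dihydroxy vitamin D3, and incubated 16 h. Viability is taken from CellTiter-Glo luminescence in the reporter wells.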
# [3] = qHTS assay to identify small molecule agonists of the NFkB signaling pathway (AID 1159509; active means well fitted curve in the direction sought with a large enough effect in the signal ratio in the repeat runs, not every such curve was filed as active; the % refers to the signal ratio; further: series mostly up to about 61 µM)
# Procedure, shortened: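 NFkB-bla ME-180 cells carry a beta-lactamase reporter under an NF-kB response element. They were plated overnight, then exposed to compounds for 5 h at 37 C. Read-out is LiveBLAzer FRET after 1.5 hr at room temperature (405 nm excitation; 460/530 nm emission).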
# [4] = qHTS assay to identify small molecule agonists of the NFkB signaling pathway - cell viability counter screen (AID 1159515; calls by dose curve; further: series mostly up to about 61 µM; nearly all actives have a fitted effect of over 55% in size)
# Procedure, shortened: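 NFkB-bla ME-180 cells, 2,000/well, plated overnight at 37 C; compound added for 5 hr at 37 C. Viability read in the same wells as the bla reporter, by CellTiter-Glo luminescence after 30 min at room temperature.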
# [5] = qHTS assay to identify small molecule agonists of the endoplasmic reticulum stress response signaling pathway (AID 1159516; active means well fitted activation curve with a large enough effect in the signal ratio in the repeat runs, not every such curve was filed as active; the % refers to the signal ratio)
# Procedure, shortened: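 CellSensor ESRE-bla HeLa cells, 1,500 per well, plated overnight, then exposed to compounds for 5 hr at 37 C. Beta-lactamase reporter read with LiveBLAzer B/G FRET substrate after 2 hr at room temperature, 405 nm excitation, 460 and 530 nm emission.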
# [6] = qHTS assay to identify small molecule antagonists of the retinoid-related orphan receptor gamma (ROR-gamma) signaling pathway - cell viability counter screen (AID 1159520); further: nearly all actives have a fitted effect of over 50% in size; further: potency means the concentration at half of the fitted maximal effect
# Procedure, shortened: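 Cytotoxicity was read from cellular ATP (CellTiter-Glo luminescence) after 16 hr at 37 C with 1 uM doxycycline induction. The inducer was added 2 hr after compound transfer to Tet-on ROR gamma CHO cells.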
# [7] = qHTS assay to identify small molecule agonists of the AP-1 signaling pathway - cell viability counter screen (AID 1159525; calls by dose curve; further: nearly all actives have a fitted effect of over 55% in size)
# Procedure, shortened: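 Luminescent ATP readout (Cell Titer Glo, 30 min RT), normalised to DMSO and tetra n-octyl ammonium bromide controls. Cells were ME-180 AP-1-bla in 0.5% dialyzed FBS Opti-MEM, with a 5 h, 37 °C compound exposure.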
# [8] = qHTS assay to identify small molecule agonists of the AP-1 signaling pathway (AID 1159526; calls by dose curve)
# [9] = target: Retinoic acid receptor RXR-alpha (Homo sapiens) (UniProt P19793); experiment: qHTS assay to identify small molecule agonists of the RXR signaling pathway (AID 1159527; calls by dose curve; further: nearly all actives have a fitted effect of over 35% in size)
# Sequence of Retinoic acid receptor RXR-alpha (Homo sapiens) (P19793 whole entry, looked up): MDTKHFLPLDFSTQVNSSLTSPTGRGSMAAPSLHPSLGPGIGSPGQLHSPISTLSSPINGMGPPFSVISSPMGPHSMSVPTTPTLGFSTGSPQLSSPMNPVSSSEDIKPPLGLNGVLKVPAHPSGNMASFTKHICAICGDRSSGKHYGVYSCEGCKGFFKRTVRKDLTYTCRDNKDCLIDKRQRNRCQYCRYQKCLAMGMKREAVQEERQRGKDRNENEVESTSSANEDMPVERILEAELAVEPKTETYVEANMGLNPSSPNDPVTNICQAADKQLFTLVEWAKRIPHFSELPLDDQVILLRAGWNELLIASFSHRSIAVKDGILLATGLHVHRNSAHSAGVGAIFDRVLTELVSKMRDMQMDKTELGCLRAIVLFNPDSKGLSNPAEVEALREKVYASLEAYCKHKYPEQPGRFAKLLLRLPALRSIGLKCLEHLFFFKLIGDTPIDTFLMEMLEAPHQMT
# Procedure, shortened: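 qHTS of the Tox21 10K library in GeneBLAzer RXR-alpha HEK 293T cells carrying a beta-lactamase reporter […]; 16 hr treatment, 9-cis retinoic acid as agonist control, FRET read-out.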
# [10] = qHTS assay to identify small molecule agonists of the RXR signaling pathway - cell viability counter screen (AID 1159529); further: nearly all actives have a fitted effect of over 50% in size; further: potency means the concentration at half of the fitted maximal effect
# Procedure, shortened: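 Cell viability is measured by CellTiter-Glo luminescence, 30 min at room temperature, in wells already read for beta-lactamase. Engineered HEK 293T cells (RXR-alpha-UAS-bla) are dosed 16 hr at 37 C. Tetraoctyl ammonium bromide serves as positive control.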
# [11] = qHTS assay to identify small molecule antagonists of the retinoid acid receptor (RAR) signaling pathway - cell viability counter screen (AID 1159551); further: nearly all actives have a fitted effect of over 35% in size; further: potency means the concentration at half of the fitted maximal effect
# Procedure, shortened: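 C3RL4 RARE-luciferase cells, 1,000/well, incubated overnight, then dosed with compound plus 1 uM retinol (final). After 6 hr at 37 C, viability read by CellTiter-Glo ATP luminescence following 30 min at room temperature.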
# [12] = target: Nuclear receptor ROR-gamma (Homo sapiens) (UniProt P51449); experiment: qHTS assay to identify small molecule antagonists of the retinoid-related orphan receptor gamma (ROR-gamma) signaling pathway (AID 1159521; further: nearly all actives have a fitted effect of over 50% in size; further: potency means the concentration at half of the fitted maximal effect)
# Procedure, shortened: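 RORγ antagonism is scored from reduced reporter luminescence in Tet-on CHO cells. Induction used 1 uM final doxycycline hyclate for 16 h at 37 C, following a 2 h compound exposure.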
# [13] = qHTS assay to identify small molecule antagonists of the retinoic acid receptor (RAR) signaling pathway (AID 1159552; further: nearly all actives have a fitted effect of over 50% in size)
# Procedure, shortened: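 Quantitative HTS in C3RL4 RARE-luciferase reporter cells. Compounds were added with 1 uM (final) retinol; luminescence was read after 6 hr.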
# [14] = qHTS assay to identify small molecule agonists of the retinoic acid receptor (RAR) signaling pathway (AID 1159553); further: potency means the concentration at half of the fitted maximal effect
# Procedure, shortened: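 C3RL4 RARE-luciferase cells were seeded at 1,000/well and grown overnight at 37 C, then exposed to compounds for 6 hr at 37 C, 5% CO2. Luciferase reagent was added and luminescence was read after 30 min at room temperature.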
# [15] = qHTS assay to identify small molecule antagonists of the estrogen related receptor (ERR) signaling pathway - cell viability counter screen (AID 1224818); further: series mostly up to about 46 µM
# Procedure, shortened: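 ERR cells, 2,000 per well, compound added after 6 h and incubated 17.5 h at 37 C. Viability read by CellTiter-Fluor fluorescence after a further 30 min at 37 C.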
# [16] = qHTS assay to identify small molecule antagonists of the estrogen related receptor (ERR) signaling pathway (AID 1224819)
# Procedure, shortened: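 ERR reporter cell line (NTP) plated at 2,000 cells/well, settled 6 h at 37C/5% CO2, then exposed to LOPAC compounds for 18 h at 37C. One-Glo luciferase luminescence read after 30 min at room temperature.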
# [17] = qHTS assay to identify small molecule agonists of the estrogen related receptor (ERR) signaling pathway (AID 1224820)
# Procedure, shortened: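 ERR reporter cell line (from NTP), 2,000 cells/well, incubated 6 h before compound addition, then 18 h at 37 C. Luminescence measured 30 min after One-Glo reagent at room temperature.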
# [18] = system: estrogen-related receptor alpha (ERRalpha) with PGC-1alpha coactivator, human; experiment: qHTS assay to identify small molecule antagonists of the estrogen related receptor signaling pathway with the pleiotropic PPARgamma coactivator (PGC) (AID 1224821; calls by dose curve)
# Procedure, shortened: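 PGC/ERR reporter cell line, plated 6 h before compound addition, then exposed 18 h at 37 °C. Luciferase activity read by luminescence 30 min after One-Glo addition; decrease indicates antagonism.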
# [19] = qHTS assay to identify small molecule antagonists of the estrogen related receptor signaling pathway with the pleiotropic PPARgamma coactivator (PGC) cell viability counter screen (AID 1224822; further: series mostly up to about 46 µM)
# Procedure, shortened: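 PGC/ERR cells rested 6 h, then compound-treated 17.5 h at 37 C. CellTiter-Fluor added for 30 min at 37 C, viability measured by fluorescence intensity.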
# [20] = qHTS assay to identify small molecule agonists of the endoplasmic reticulum stress response signaling pathway - cell viability counter screen (AID 1159517; calls by dose curve; further: nearly all actives have a fitted effect of over 50% in size; further: potency means the concentration at half of the fitted maximal effect)
# Procedure, shortened: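 HeLa cells carrying an ESRE-driven beta-lactamase reporter receive compound for 5 hr at 37 C. Cell viability is then gauged with CellTiter-Glo by luminescence, 30 min at room temperature.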
SMILES,Potency [1],Potency [2],outcome [3],outcome [4],outcome [5],Potency [6],Potency [7],Potency [8],Potency [9],Potency [10],Potency [11],Potency [12],Potency [13],Potency [14],outcome [15],Potency [16],Potency [17],Potency [18],outcome [19],Potency [20]
O=S(=O)(O)c1cc(S(=O)(=O)O)c2c(N=Nc3ccccc3)c(O)ccc2c1,inactive,inactive,inactive,inactive,inactive,inactive,inactive,inactive,inactive,inactive,inactive,–,–,–,–,–,–,–,–,–
Cn1c([N+](=O)[O-])cnc1COC(N)=O,inactive,–,inactive,inactive,–,inactive,inactive,inactive,inactive,inactive,inactive,inactive,inactive,inactive,–,–,–,–,–,–
C/C=C(C)/C=C/C=C(C)C,inactive,–,inactive,inactive,inactive,inactive,inactive,–,inactive,inactive,inactive,–,–,–,–,–,–,–,–,–
O=C(O)c1cc(-c2ccccc2)nc2ccccc12,inactive,inactive,inactive,inactive,inactive,inactive,inactive,inactive,inactive,inactive,inactive,–,inactive,–,inactive,inactive,inactive,inactive,inactive,–
Nc1c(S(=O)(=O)O)cc(Br)c2c1C(=O)c1ccccc1C2=O,inactive,–,inactive,inactive,–,inactive,inactive,inactive,–,inactive,inactive,inactive,inactive,inactive,–,–,–,–,–,–
C=C(C)C(=O)OCC(CC)(COC(=O)C(=C)C)COC(=O)C(=C)C,inactive,inactive,inactive,inactive,–,inactive,inactive,inactive,inactive,inactive,inactive,inactive,inactive,inactive,–,–,–,–,–,inactive
CC(C)(C)C1CCC(O)CC1 (stereo unspecified),inactive,inactive,inactive,inactive,–,inactive,inactive,inactive,inactive,inactive,inactive,inactive,inactive,inactive,–,–,–,–,–,–
CC1=C(/C=C/C(C)=C/C=C/C(C)=C/CO)C(C)(C)CCC1,inactive,inactive,inactive,inactive,–,inactive,inactive,inactive,–,inactive,inactive,–,inactive,13.9 µM (active) and 32.3 µM (active),–,–,–,–,–,–
NCCc1ccc(O)c(O)c1,inactive,inactive,inactive,inactive,inactive,inactive,inactive,inactive,inactive,inactive,inactive,inactive,–,–,inactive,–,–,–,–,–
c1ccc2ccccc2c1,inactive,–,inactive,inactive,inactive,inactive,inactive,inactive,–,inactive,inactive,inactive,inactive,inactive,–,–,–,–,–,–
CCCCCCCCCCCCN,inactive and 49 µM (active),inactive and 54.9 µM (active),inactive,inactive,–,inactive,inactive,inactive,inactive,21.9 µM (active) and inactive,inactive and 68.6 µM (active),inactive,–,–,–,–,–,–,–,–
CN(C)c1ccc(C(=N)c2ccc(N(C)C)cc2)cc1,–,inactive,inactive,inactive,–,–,inactive,inactive,–,inactive,–,21.4 µM (active) and 20.9 µM (active),inactive,41.6 µM (active),–,–,–,–,–,inactive
CC(=O)[C@@]1(O)CC[C@H]2[C@@H]3CCC4=CC(=O)CC[C@]4(C)[C@H]3CC[C@@]21C,inactive,inactive,inactive,inactive,–,inactive,inactive,inactive,–,inactive,inactive,inactive,inactive,inactive,inactive,–,–,–,inactive,inactive
C=C(C)C(=O)OCCCCCC,inactive,inactive,inactive,inactive,–,inactive,inactive,inactive,inactive,inactive,inactive,–,inactive,inactive,–,–,–,–,–,inactive
O=C(c1cc(O)c(O)c(O)c1)c1ccc(O)c(O)c1O,inactive,–,inactive,inactive,–,inactive,inactive,inactive,inactive,inactive,inactive,21.7 µM (active) and inactive,inactive,inactive,–,–,–,–,–,inactive
Clc1cc(Cl)c(Cl)cc1Cl,inactive,–,inactive,inactive,–,inactive,inactive,inactive,inactive,inactive,inactive,inactive,inactive,inactive,–,–,–,–,–,inactive
ClC1=C(Cl)C(Cl)(Cl)C(Cl)=C1Cl,inactive,inactive,inactive,inactive,–,7.74 µM (active) and 6.11 µM (active),inactive,inactive,inactive,inactive,inactive,inactive,inactive,inactive and 68.6 µM (active),–,–,–,–,–,27.7 µM (active) and 49 µM (active)
Oc1c(Cl)cc(Cl)c(Cl)c1Cl,inactive,–,inactive,inactive,–,inactive,inactive,inactive,inactive,15.2 µM (active) and 13.8 µM (active),inactive,53.3 µM (active) and 61.1 µM (active),inactive,inactive,–,–,–,–,–,inactive
CCCCCCCCC,inactive,inactive,inactive,inactive,–,inactive,inactive,inactive,inactive,inactive,inactive,inactive,–,–,–,–,–,–,–,inactive
O=C(Oc1ccccc1)c1ccc(O)cc1,inactive,inactive,inactive,inactive,–,inactive,inactive,inactive,inactive,inactive,inactive,inactive,inactive,19.4 µM (active) and 30.6 µM (active),–,–,–,–,–,inactive
Cc1ccc(C(=O)O)o1,inactive,–,inactive,inactive,inactive,inactive,inactive,inactive,–,inactive,inactive,inactive,–,–,–,–,–,–,–,–
